# ChEMBL document CHEMBL3433997, “St. Jude Leishmania screening dataset” (2016)
# Molecular target: Glucose transporter (Leishmania mexicana) (UniProt O61059)
# Test: ST_JUDE_LEISH: Cytotoxicity at 2uM final concentration against transgenic Leishmania Mexicana promastigotes LmGT2 that are glucose transport deficient and complemented with the L. Mexicana glucose transporter 2. Activity is measured by DNA content using SYBR green in vitro
# Type: functional
row,Structure (SMILES),inhibition [%]
1,Cn1ccnc1S(=O)(=O)CCNCc1ccc(-c2ccc3ncnc(Nc4ccc(OCc5cccc(F)c5)c(Cl)c4)c3c2)o1,0.71
2,CCOc1ccc(CCCON2C(=N)N=C(N)NC2(C)C)cc1,9.73
3,O=C(NCC1CCN(Cc2ccsc2)C1)c1cc(-c2cccc(C(F)(F)F)c2)cs1 (stereo not given),3.66
4,COc1ccc2nccc([C@@H](O)CN3CCC(NCc4ccc5c(n4)NCCC5)CC3)c2c1,6.5
5,CCCOc1ccc(NC(=O)c2cccs2)cc1Cl,9.7
6,CCCc1cc(Cc2cnc(N)nc2N)cc(CCC)c1OCCCCC(=O)OCC,1.54
7,CC(=O)Nc1ccc(CN2CCC(NC(=O)c3ccc(-c4ccc(N(C)C)cc4)s3)CC2)cc1,2.63
8,Cc1cc2c(/C=C/C(=O)NC3CCC(CCN4CCc5ccc(C#N)cc5CC4)CC3)cccc2[nH]1 (stereo not given),3.25
9,O=C(Nc1cccc(-c2cccc(-c3nc4ccccc4[nH]3)c2)c1)c1cccnc1,0.76
10,COc1ccc2nccc(N3CCC(NCCNS(=O)(=O)c4ccc5c(c4)NC(=O)CS5)C3)c2n1 (stereo not given),-2.22
11,Cc1nnc2c(NC(=O)NC3CCCC3)cc3cc(-c4ccc(CN(C)C)cc4)ccc3n12,0.22
12,c1cc(Nc2nc(-c3ccc(-c4csc(Nc5ccncc5)n4)cc3)cs2)ccn1,-1.05
13,CN(C)c1cc(C(=O)N[C@@H](Cc2ccccc2)[C@H](O)CNC2CCCCC2)cc2[nH]ccc12,7.44
14,Cc1cccc(CNc2nc(C)cc(NCCC(=O)NCc3cccc(F)c3)n2)c1,4.51
15,O=C1Nc2ccc3ncccc3c2/C1=C/Nc1ccc(N2CCN(CCO)CC2)cc1,2.47
16,NC(=O)c1ccccc1OCC(=O)Nc1cccc(-c2ccc(-c3nc4cc(C(F)(F)F)ccc4[nH]3)cc2)c1,2.79
17,CC(C)c1cccc(C(C)C)c1NC(=O)NNC(=O)c1ccc(CCN2CCC(c3nc(COCC(F)(F)F)c(-c4ccc(F)cc4)o3)CC2)cc1,12.7
18,Cc1ccc(NC(=O)c2ccc(CN3CCCN(CC4CCCCC4)CC3)cc2)cc1C,8.98
19,CC(C)c1ccc(NC(=O)c2ccc(CN3CCCN(Cc4cccc(O)c4)CC3)cc2)cc1,5.15
20,COc1cccc(-c2cnc(N)c(-c3nc4ccc(F)cc4[nH]3)c2)c1,4.49

row,Structure (SMILES),inhibition [%]
1,CC(=O)Nc1cccc(C(=O)Nc2ccc(-c3cccc(-c4nc5cc(C(F)(F)F)ccc5[nH]4)c3)cc2)c1,-0.69
2,O=C(C=Cc1ccc(Cl)c(Cl)c1)NCCCCCN1CCC(CCCNC(=O)c2sc3ccccc3c2Cl)CC1,1.61
3,O=C(/C=C/c1ccc(-c2ccccc2)cc1)NCCCCCN1CCC(c2c[nH]c3ccccc23)CC1,-1.76
4,Cc1cccc2nc(-c3cccc(-c4cccc(NC(=O)CNC(=O)c5ccc(O)cc5)c4)c3)[nH]c12,-0.5
5,OC(c1ccc2ccccc2c1)C1CN(CCc2ccccc2)CCC1(O)c1ccccc1 (stereo not given),0.03
6,Cc1nc(C)c(-c2ccc(Oc3ccc([S+](C)[O-])cc3)cc2)c(O)c1Br (stereo not given),3.99
7,Brc1ccc(Nc2nc(NCC3CCCO3)c3ccccc3n2)cc1 (stereo not given),8.12
8,Cc1n[nH]c(C)c1C1CCN(CC2CCC(NC(=O)/C=C/c3ccc(Cl)c(Cl)c3)CC2)CC1 (stereo not given),5.93
9,COC(=O)c1cccc(NC(=O)NC2CCN(c3ccnc(Nc4ccc(F)cc4)n3)C2)c1 (stereo not given),-0.55
10,Cc1cc(N[C@@H](Cc2ccccc2)C(=O)NCc2cccs2)nc(NCCc2ccc(F)cc2)n1,4.14
11,COc1ccc(CCCCN2C(=O)C(c3ccccc3)(c3ccccc3)N=C2N)cc1,0.32
12,Fc1cc(Cl)ccc1Nc1ccnc2cc(-c3scnc3CNCCN3CCOCC3)ccc12,0.33
13,COC(=O)c1ccc(Nc2nccc(Nc3ccc(Oc4ccccc4)cc3)n2)cc1,2.57
14,OCCN1CCN(Cc2cccc(-c3ccc(-c4nc5cc(C(F)(F)F)ccc5[nH]4)s3)c2)CC1,0.82
15,CCOC(=O)C1=C(C)N=c2sc(=Cc3ccccc3O)c(=O)n2C1c1ccc(OC)c2ccccc12 (stereo not given),-1.57
16,c1cc(CNC2Cc3ccccc3C2)cc(-c2cnc(N3CCNCC3)nc2)c1,1.2
17,COc1ccc(C(=O)Nc2nonc2-c2ccc(OC)c(OC)c2)cc1Cl,-0.55
18,CC1CN(c2ccnc3ccc(Sc4ccc(Oc5ccccc5)cc4)cc23)CC(C)N1 (stereo not given),-0.77
19,O=C(NCc1ccccc1)Nc1ccc(-c2ccc(-c3nc4cc(C(F)(F)F)ccc4[nH]3)cc2)cc1,0.55
20,COc1ccc(N2CCN(c3nc(Nc4ccc(NC(C)=O)cc4)nc(N4CCCC4)n3)CC2)cc1,5.96
